Compound activity as filed in PubChem BioAssay.
Compounds with a hit are over-represented: about 3.1% of the library has one in this group of screens.
INS-1E GSIS act – GLuc luminescence reporter in INS-1E cells, primary screen for activators of glucose-dependent secretion of insulin; INS-1E GLuc reporter insulin secretion, 2-3 h; activation, % at 16.6 µM; 370,000 compounds, 0.61% hits; AID 743287;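 active = lowest replicate activation of at least 40%, so every replicate reaches that level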;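 note: 0% = median of neutral control wells and 100% = median of IBMX positive control wells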
HIV Env fusion – inhibitors of HIV Env-mediated cell fusion; 360,000 compounds, 1.1% hits; HeLa-JRFL Env/CEM21 cell fusion, luciferase; inhibition, % at 12.3 µM; AID 651610;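 active = mean replicate inhibition score of at least 50 and every replicate individually at or above 50; inconclusive = only one of the two criteria met; inactive = mean below 50 and not all replicates reaching 50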;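 note: 0% = plate neutral controls and 100% = maraviroc near 300 nM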
C2C12 statin – protects C2C12 myotubes from simvastatin toxicity; ATP luminescence, 48 h; scaled: DMSO 0, geranylgeraniol control 100; rescue of ATP level, % at 7.49 µM; 330,000 compounds, 0.78% hits; AID 602340;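 active = mean ATP rescue above about 67%, or every replicate alone reaching that limit, limit read from the data, passing the limit was not always enough; inconclusive = no clear call, values can overlap the other calls; inactive = mean under the limit and some replicate under it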;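 note: myotubes were challenged with 10 µM simvastatin during compound exposure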
EWS-Fli inh – inhibitors of EWS/Fli oncoprotein transcriptional activity; A673 NR0B1-luciferase reporter, viability-normalised; inhibition, % at 12.6 µM; 350,000 compounds, 0.67% hits;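 active = mean inhibition of at least 50% after viability correction, with every replicate also passing that limit; inconclusive = mean reaches 50% but only one of two replicates passes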;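 note: firefly luciferase signal divided by Alamar Blue viability fluorescence both relative to DMSO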
miR122 inh – miR-122 inhibition in Huh7 cells; Huh7 miR-122 Renilla luciferase sensor, 48 h; neutral wells = 0, positive control = 100; AID 602342; 340,000 compounds, 0.3% hits; activation (reporter increase), % at 12.5 µM;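 active = mean replicate activation score at least 90 and every replicate individually at or above 90; inconclusive = only one of the two criteria met; inactive = neither criterion met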;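 note: higher luciferase means less miR-122 activity so hits act as miR-122 inhibitors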
PAX8 inh HTS – lowers PAX8-driven luciferase in RMG-I cells; inhibition, % at 12.6 µM; RMG-I TPO-luciferase reporter, SteadyGlo, 24 h; AID 652154; 360,000 compounds, 1.2% hits;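 active = mean replicate inhibition at least 60% with every replicate also reaching 60%; inconclusive = only one of the two criteria is met; inactive = mean below 60% and not all replicates reaching 60%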;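 note: luciferase light reporting Pax8 driven TPO promoter activity; plate controls were median of neutral control wells for no effect and mitoxantrone controls for full effect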
Numbers without * were called inactive; [ ] = dose if it differs, or a comment.

How did Cc1nc(S(=O)(=O)N2CCN(Cc3ccc(OCCO)cc3)CC2)cn1C do in these assays?
HIV Env fusion: -8[16.7 µM]; EWS-Fli inh: -9

How did COc1cccc(-c2ccc([C@H]3[C@@H](CO)N(C(=O)Cc4ccccc4)[C@H]3C#N)cc2)c1 do in these assays?
INS-1E GSIS act: -10; HIV Env fusion: 23[16.7 µM]; C2C12 statin: -16; EWS-Fli inh: 4; PAX8 inh HTS: 91*

Results for O=C(Cc1cccs1)N(Cc1cccs1)C1(C(=O)NC2CCCCC2)CCCCC1 ?
HIV Env fusion: 79*; C2C12 statin: -63; miR122 inh: 3; PAX8 inh HTS: 2

How did CC(C)NC(=O)Nc1ccc2c(c1)C(=O)N([C@@H](C)CO)C[C@H](C)[C@H](CN(C)Cc1ccc(C(F)(F)F)cc1)OCCCC[C@@H](C)O2 do in these assays?
INS-1E GSIS act: -34; HIV Env fusion: 13[16.7 µM]; EWS-Fli inh: -2; miR122 inh: 2[16.7 µM]; PAX8 inh HTS: 13

What do the screens show for `CCC(=O)N1CCC2(CC1)CN(Cc1cccc(Cl)c1)[C@H](CO)c1c2c2ccc(OC)cc2n1C`?
INS-1E GSIS act: 4; EWS-Fli inh: 6; PAX8 inh HTS: 12

Results for O=C(Nc1cc(S(=O)(=O)N2CCCCC2)ccc1O)c1ccccc1NS(=O)(=O)c1ccc(F)cc1 ?
INS-1E GSIS act: -51; HIV Env fusion: 6; EWS-Fli inh: 8; miR122 inh: -3; PAX8 inh HTS: -4

How did CCN(CC)C(=O)C1(P(=O)(c2ccccc2)c2ccccc2)CCC1 do in these assays?
INS-1E GSIS act: 90*; HIV Env fusion: 21; C2C12 statin: -4; EWS-Fli inh: 10; miR122 inh: -5; PAX8 inh HTS: 16

Results for Cc1nc2ccccc2c(=O)n1/N=C/c1ccc(N(C)C)cc1 ?
INS-1E GSIS act: 67*; HIV Env fusion: -35; C2C12 statin: 6; miR122 inh: 11

Results for O=C(NCc1ccccc1F)[C@@H]1[C@@H](CO)[C@@H]2Cn3c(cccc3=O)[C@@H]2N1C(=O)CC1CC1 ?
INS-1E GSIS act: 11; C2C12 statin: 3; EWS-Fli inh: -1; miR122 inh: -5[16.7 µM]; PAX8 inh HTS: 3

What do the screens show for `Cc1ccc2[nH]c(CNC(=O)C3CCCCC3)cc2c1`?
INS-1E GSIS act: 14; HIV Env fusion: 5; C2C12 statin: -5; EWS-Fli inh: 9; miR122 inh: 135*; PAX8 inh HTS: 23

What do the screens show for `CC[N+]1=C(C)C(C)(C)c2cc(C)ccc21`?
INS-1E GSIS act: -43; HIV Env fusion: 26; C2C12 statin: -16; EWS-Fli inh: 28; miR122 inh: -3; PAX8 inh HTS: 96*

How did CCOC(=O)c1c(C)[nH]c(C(=O)COC(=O)/C=C/c2ccc3c(c2)OCO3)c1C do in these assays?
INS-1E GSIS act: 59*; HIV Env fusion: -69; PAX8 inh HTS: -9

Results for COc1ccccc1CNC(=O)C[C@@H]1C[C@@H]2c3cc(NC(=O)c4cccnc4)ccc3O[C@@H]2[C@@H](CO)O1 ?
INS-1E GSIS act: 3; HIV Env fusion: 0[16.7 µM]; C2C12 statin: 4; EWS-Fli inh: 9; miR122 inh: 3[16.7 µM]; PAX8 inh HTS: -10

What do the screens show for `COC(=O)[C@H](C)NC(=O)Nc1ccc(S(N)(=O)=O)cc1`?
C2C12 statin: -7; miR122 inh: 1

What do the screens show for `CN(Cc1ccccc1)S(=O)(=O)c1ccc(NC(=S)NC(=O)C2CCCC2)cc1`?
INS-1E GSIS act: -10; C2C12 statin: -90; EWS-Fli inh: inconclusive; miR122 inh: 124*

How did CC(C)N(C(=O)[C@H]1C[C@H](CC(=O)NCC23CC4CC(CC(C4)C2)C3)C(=O)N2CCc3c([nH]c4ccc(Cl)cc34)[C@]12C)C(C)C do in these assays?
INS-1E GSIS act: 2; C2C12 statin: -19; EWS-Fli inh: 3; miR122 inh: -13; PAX8 inh HTS: 67*

What do the screens show for `COc1ccc(NC(=O)Nc2ccc3c(c2)C(=O)N([C@@H](C)CO)C[C@@H](C)[C@@H](CN(C)Cc2ccc(C(F)(F)F)cc2)OCCCC[C@@H](C)O3)cc1`?
INS-1E GSIS act: -28; HIV Env fusion: 28[16.7 µM]; C2C12 statin: 7; EWS-Fli inh: -1; miR122 inh: 12[16.7 µM]; PAX8 inh HTS: 84*

How did Cc1cccc(NCc2ccccc2O)c1 do in these assays?
miR122 inh: 2

Results for CCn1c(COc2ccc(C)cc2)nnc1SCC(=O)Nc1cc(OC)ccc1OC ?
HIV Env fusion: 58*; C2C12 statin: -3; miR122 inh: -2

How did FC(F)(F)c1nc2ccccc2n2c(-c3ccc(Cl)cc3Cl)nnc12 do in these assays?
C2C12 statin: 84*; miR122 inh: -17

How did O=C(c1ccc2c3c(cccc13)CC2)C1CCCN(Cc2ccncc2)C1 (configuration not stated) do in these assays?
INS-1E GSIS act: -4; HIV Env fusion: 20; C2C12 statin: 4; EWS-Fli inh: 21; miR122 inh: 8; PAX8 inh HTS: 13

How did COc1ccccc1NC(=O)N[C@H]1CC[C@@H](CC(=O)NCc2ccc(Cl)c(Cl)c2)O[C@@H]1CO do in these assays?
INS-1E GSIS act: -19; C2C12 statin: 10

Results for O=S(=O)(Nc1ccc(NS(=O)(=O)c2ccccc2)cc1)c1ccccc1 ?
INS-1E GSIS act: -2; HIV Env fusion: -25; EWS-Fli inh: 34; PAX8 inh HTS: -2

What do the screens show for `Cc1ccc(CCNC(=O)CCNS(=O)(=O)c2ccc3c(c2)c(=O)n(C)c(=O)n3C)cc1`?
INS-1E GSIS act: -11; HIV Env fusion: -30; C2C12 statin: 3; miR122 inh: -3

Results for C[C@H]1CN([C@@H](C)CO)C(=O)c2cc(C#Cc3ccccc3F)cnc2O[C@H]1CN(C)C(=O)Cc1ccccc1 ?
INS-1E GSIS act: -25; HIV Env fusion: 47[16.7 µM]; C2C12 statin: -88; EWS-Fli inh: -2; miR122 inh: -10[16.7 µM]

What do the screens show for `COc1ccc2c3c(n(C)c2c1)[C@H](CO)N(C(C)=O)CC31CCN(Cc2cncnc2)CC1`?
INS-1E GSIS act: 1
